The list is not random: actives were taken first. Their share in the collection is about 6.3%.
TGFb inhibitor – TGF-b pathway inhibition | HepG2 CAGA-GFP TGF-b/SMAD3 reporter, GFP fluorescence, 18 h; TGF-beta stimulated, 500 pg/mL final | Potency, µM (highest dose often 46.1 µM), inactives show at the highest dose activity, negative = inhibition, usual class: inhibitors | hit rate 1.2% among 410,000 | AID 588855; note: % is set by controls: 0 for no effect and ±100 for the full control effect; nearly all actives have a fitted effect of over 65% in size
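Using HEPG2 CAGA-GFP reporter cells at 1000 cells/well, we pinned test compounds, stimulated with recombinant TGF-beta (500 pg/mL final) and measured total well GFP after 18 h.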
ATXN2 expr inh – ATXN2 expression inhibition; HEK-293 ATXN2-luciferase reporter, luminescence, 24 h; Potency, µM (titrated, usually from 57 µM), inactives show at the highest dose activity change, negative = inhibition, most hits filed as inhibitors; hit rate 0.72% among 360,000; note: % is set by controls: 0 for no effect and ±100 for the full control effect; nearly all actives have a fitted effect of over 55% in size
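ATXN2-luciferase reporter cells (luciferase flanked by upstream and downstream ATXN2 gene portions) were treated 24 h at 37 °C with compounds at up to 57 uM. SteadyGlo luminescence gave expression; GF-AFC fluorescence gave viability.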
RORgamma inh – ROR gamma (mouse) transcription inhibition; P51450; Drosophila S2 Gal4-RORgamma UAS-luciferase reporter, 20 h; Potency, µM (highest dose often 53.6 µM), inactives show at the top dose activity change, negative = inhibition, hits mostly inhibitors; hit rate 5.4% among 310,000; AID 2551; note: % is set by controls: 0 for no effect and ±100 for the full control effect; nearly all actives have a fitted effect of over 60% in size
Target sequence (P51450 whole entry, looked up, the tested form may be a part): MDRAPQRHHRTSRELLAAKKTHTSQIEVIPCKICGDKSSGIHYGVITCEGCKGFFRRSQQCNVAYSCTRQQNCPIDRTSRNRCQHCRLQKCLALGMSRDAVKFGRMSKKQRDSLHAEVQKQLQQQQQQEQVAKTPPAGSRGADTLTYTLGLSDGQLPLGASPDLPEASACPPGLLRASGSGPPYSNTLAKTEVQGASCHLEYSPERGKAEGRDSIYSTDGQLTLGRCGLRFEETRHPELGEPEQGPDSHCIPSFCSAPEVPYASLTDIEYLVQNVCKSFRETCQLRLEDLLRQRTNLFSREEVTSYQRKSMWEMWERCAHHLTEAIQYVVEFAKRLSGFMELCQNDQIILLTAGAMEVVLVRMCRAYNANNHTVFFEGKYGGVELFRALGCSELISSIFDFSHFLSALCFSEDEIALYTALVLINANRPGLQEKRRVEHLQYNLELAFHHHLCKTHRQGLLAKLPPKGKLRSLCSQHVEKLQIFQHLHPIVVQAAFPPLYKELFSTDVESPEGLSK
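Luciferase reporter read in Schneider cells carrying Gal4-RORγ (mouse) and UAS-Photinus luciferase; cells given compound 1 h before 700 uM copper sulfate induction, then incubated 20 h at ambient temperature.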
ATXN viability – reduces viability in counter-screen for ATXN expression inhibitors; S2 cells (HEK-293 line with an ATXN2-luciferase reporter) viability, CellTiter-Fluor protease fluorescence, 24 h; Potency, µM (highest dose often 56.7 µM), most hits filed as cytotoxic; hit rate 0.49% among 400,000; note: nearly all actives have a fitted effect of over 40% in size
Gal4-VP16 FLuc – inhibits Gal4-VP16 luciferase reporter, ROR gamma counter-screen; Drosophila S2 Gal4-VP16 UAS-luciferase, luminescence, 20 h; Potency, µM (doses to about 53.6 µM), for the others: at the highest dose activity, negative = inhibition, hits mostly inhibitors; hit rate 3.5% among 310,000;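 note: Gal4-VP16 expression switched on by copper sulfate through the metallothionein promoter; % is set by controls: 0 for no effect and ±100 for the full control effect; nearly all actives have a fitted effect of over 50% in size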
HepG2 tox – counter-screen for TGF-b inhibitors: cytotoxicity in HepG2 cells | HepG2 CAGA-GFP viability, ATP luminescence, 18 h | Potency, µM (series often up to 46.1 µM), for inactives: at the highest dose activity change, negative = cytotoxicity, hits mostly cytotoxic | hit rate 0.76% among 410,000
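HepG2 CAGA-GFP cells (1000/well, DMEM with 1% FBS) received compound, then TGF-beta at 500 pg/mL final, and were incubated 18 hours at 37 degrees C. Viability was read by CellTiter-Glo luminescence. Media-only wells were set as complete cell-killing and DMSO as no toxicity.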
The depositor's hits bear a star; i = inactive; ? = inconclusive; · = not tested or not shown; [ ] = another dose, or the depositor's remark. Calls come from the whole dose curve; as a rule, active = well fitted curve in the direction sought with a large enough effect; inconclusive = small, poorly fitted or top-dose-only effect, or another doubt; inactive = no such curve, though single readings can be large; an effect the other way counts as inactive or inconclusive. Potency is the fitted concentration of half-maximal effect.

SMILES | TGFb inhibitor | ATXN2 expr inh | RORgamma inh | ATXN viability | Gal4-VP16 FLuc | HepG2 tox
CC(C)c1ccc(/C=C/c2[nH]c(=O)[nH]c(=O)c2[N+](=O)[O-])cc1 | ? | · | ? | i | 3% | 16µM*
CCc1cccc(NC(=O)C2CCN(S(=O)(=O)c3cccc(-c4noc(C)n4)c3)CC2)c1 | ? | -37% | · | i | · | -5%
O=C(NCCOC(=O)Nc1cccc2ccccc12)OCc1ccccc1 | -8% | -1% | · | ? | · | -26%
Cc1cc(SCC(=O)N/N=C/c2ccc(O)cc2O)c(C)cc1Br | 0% | 18µM* | ? | i | 0% | -21%
O=C(CNS(=O)(=O)c1cccc(Cl)c1)Nc1ccc(-c2nc3ccccc3s2)cc1 | 5% | 30% | -35% | i | 2µM* | -3%
CC(=O)Nc1ccc(NC(=O)c2nc(S(=O)(=O)Cc3ccccc3)ncc2Cl)cc1 | ? | · | 2.2µM* | ? | 0.35µM* | -108%
COCC(=O)Nc1nc2n(n1)C(c1ccccc1)CC(c1ccc(OC)cc1)N2 (stereo not drawn) | -7% | 1% | -4% | · | 0% | 1%
COc1cccc(C=NNC(=O)c2ccncc2)c1O | 14% | 10µM* | · | i | · | -11%
O=C(C[C@H]1C/C=C\C[C@H](NC(=O)OCC2c3ccccc3-c3ccccc32)C(=O)OC[C@H](Cc2ccccc2)NC1=O)N[C@H](CO)Cc1ccccc1 | ? | ? | · | ? | · | 13µM*
COc1ccc(CNS(=O)(=O)CCNCc2ccccc2OC)cc1 | -11% | -5% | · | i | · | -18%
CNC(=S)NCCN1CCOCC1 | ? | -9% | -3% | i | -5% | 8%
O=C(NC(NC(=S)Nc1cc(Cl)ccc1Cl)C(Cl)(Cl)Cl)c1ccco1 (stereo not drawn) | 16µM* | ? | -27% | i | -23% | -29%
O=C1c2cccc(OCc3ccc(F)cc3)c2CCN1Cc1ccccc1 | 18µM* | -18% | ? | i | ? | -36%
S=C(Nc1cc(Cl)cc(Cl)c1)N1CCCC1 | -1% | 12% | 5µM* | i | ? | -1%
COc1ccc(NC(=O)c2c(NCc3cccs3)sc3c2CCCCC3)c(OC)c1 | -13% | -26% | · | ? | · | -19%
Cc1ccc2nc(-c3ccc(NC(=O)COC(=O)c4ccc(Br)o4)cc3)sc2c1 | 19% | -29% | 0.28µM* | ? | 4µM* | -25%
COc1ccc2nc(-c3ccc(F)cc3)sc2c1 | 4% | 25% | · | i | · | -26%
CC(c1cccs1)N(Cc1ccco1)C(=S)Nc1ccc(F)c(Cl)c1 (stereo not drawn) | -13% | -4% | ? | i | ? | 2%
Cc1cc(SCC(=O)Nc2cccnc2Cl)nc2ccccc12 | -14% | -17% | -4% | · | 17% | 4%
Cc1ccc(C)c(SCC(=O)Nc2cc(S(=O)(=O)N3CCOCC3)ccc2C)c1 | ? | 6% | · | i | · | -25%
COc1ccc(-c2nc(-c3ccc(NC(=O)c4ccc(Br)o4)cc3)no2)cc1OC | ? | ? | ? | 18µM* | ? | -59%
Cn1c(=O)c2c3c(sc2n2c(SCC(N)=O)nnc12)CC(C(C)(C)C)CC3 (stereo not drawn) | 1% | -11% | -29% | i | -11% | 13µM*
CC(C)c1ccc(O)c(NC(=S)NC(=O)CCc2ccccc2)c1 | ? | -6% | 13µM* | i | -30% | -10%
COCCn1c(COC)nc2ccccc21 | 13% | -11% | -11% | i | 0% | 6%
CC(C)(C)n1ncc2c(=O)n(Cc3c(F)cc(Cl)cc3F)cnc21 | -15% | · | · | · | · | -18%
SMILES | TGFb inhibitor | ATXN2 expr inh | RORgamma inh | ATXN viability | Gal4-VP16 FLuc | HepG2 tox
Cc1cccc(S(=O)(=O)c2cn(C)c3cc(N4CCC(C)CC4)c(F)cc3c2=O)c1 | 2% | · | · | · | · | 6%
Cc1ccccc1C(=O)NC(=S)Nc1sc2c(c1C#N)CCCC2 | 2% | -2% | 3.5µM* | i | 11µM* | 6%
C/C(=N\NC(=S)NC1CCCCC1)c1c(F)cccc1F | -32% | -12% | 0.63µM* | i | 2.8µM* | -11%
Cc1csc(NC(=O)CSc2nnc(-c3ccccc3)o2)n1 | -11% | -16% | ? | ? | -15% | -34%
COc1ccc(C2=NS(=O)(=O)N(C)C(C(=O)Nc3ccc(OC(F)(F)F)cc3)=C2)cc1 | · | · | · | · | · | -35%
CC(NC(=S)Nc1ccc(Cl)cc1Cl)C(c1cccs1)N1CCCC1 (stereo not drawn) | -22% | -3% | 11µM* | i | ? | -1%
S=C(NCc1ccccc1)NCc1ccccc1Cl | ? | -4% | 13µM* | i | 20µM* | -43%
O=C1CSc2ccc(C(=O)Nc3cccc(S(=O)(=O)Nc4ccc(Br)cc4)c3)cc2N1 | 13µM* | · | 16µM* | ? | 10µM* | 16µM*
Cc1nn(Cc2ccc(C(=O)NC(C)(C)C)o2)c(C)c1Br | -5% | -25% | ? | i | 10µM* | -2%
COc1cc(NC(=S)NC(=O)CCc2ccccc2)cc(OC)c1 | ? | 0% | 0.56µM* | i | 7.1µM* | -10%
Cc1ccc(C(=O)NC(=S)N2CCN(C(=O)OC(C)(C)C)CC2)cc1Br | ? | · | 0.63µM* | i | 1.1µM* | 0%
O=C(/C=C/c1ccccc1)NC(NC(=S)Nc1cc(Cl)ccc1Cl)C(Cl)(Cl)Cl (stereo not drawn) | 2.2µM* | ? | 15% | ? | 2% | -7%
COc1cccc(N=c2oc3ccccc3cc2-c2nc3ccccc3[nH]2)c1 | 9% | 0% | 7.9µM* | i | ? | -37%
O=C(O)c1ccc2nc(-c3cc4cccc(O)c4oc3=O)[nH]c2c1 | · | · | · | · | · | 8.9µM*
Cc1ccc(-c2nn(-c3ccccc3)cc2CNCc2ccccc2)cc1 | ? | -13%[11.3 µM] | ? | ? | 14µM* | -104%
COc1ccc(CNc2nc(-c3ccccc3CN(C)C)nc3ccccc23)c(OC)c1 | · | · | 13µM* | · | ? | ·

Compound activity: PubChem, National Center for Advancing Translational Sciences (NCATS)
